In PubChem BioAssay (Tox21):
Inconclusive results are not listed. Unmarked numbers belong to inactive results. Calls follow the shape of the dose curve; as a rule, active = well fitted cell-killing curve with a large enough effect in the repeat runs; inconclusive = weak or mixed curves; inactive = flat fitted curve, though single readings scatter.

Experiment: qHTS RealTime-Glo MT Cell Viability Assay in HepG2 cells - 24 hour (AID 1224867); also: nearly all actives have a fitted effect of over 50% in size
Conditions: RealTime-Glo luminescence; series mostly up to 76.8 µM; activity change, negative = cytotoxicity: at the top concentration
From the text: U.S. Tox21 Program National Center for Advancing Translational Sciences [NCATS] NIH Chemical Genomics Center [NCGC] U.S. Environmental Protection Agency [EPA] National Institutes of Environmental Health Sciences [NIEHS] National Toxicology Program [NTP] U.S. Food and Drug Administration [FDA] Tox21 Assay Overview: Measure of cell viability is critical in the cell-base assay. Analysis of cell viability is necessary for the characterization of cell responses to cytotoxic drugs and environmental stress. A RealTime-Glo MT Cell Viability Assay to monitor cell viability in real time of continues cell culture during 40 hours of compound treatment was used to screen Tox21 10K library compounds in HepG2 cells. The RealTime-Glo MT Cell Viability Assay is a nonlytic, homogeneous, bioluminescent method to measure cell viability in real time using a simple, plate-based method. The assay involves adding NanoLuc luciferase and a cell-permeant prosubstrate to cells in culture. Viable cells reduce the proprietary prosubstrate to generate a substrate for NanoLuc luciferase. This substrate diffuses from cells into the surrounding culture medium, where it is rapidly used by the NanoLuc Enzyme to produce a luminescent signal. The signal correlates with the number of viable cells, making the assay well suited for cytotoxicity studies.
Tox21 Assay Protocol Summary: The mixture of HepG2 cell suspension and reagents were dispensed at 600cells/6 ul/well in 1536-well tissue culture treated black solid bottom plates using a Multidrop dispenser. After the assay plates were incubated at a 37 C/5% CO2 incubator for 5 hours, 23 nL of compounds dissolved in DMSO, positive and negative controls was transferred to the assay plate by a pintool work station. The plates were incubated at 37 C for 40 hours. The luminescence intensity were measured at 0h, 8h, 16h, 24h, 32h and 40h time points using ViewLux plate reader during compound treatment.
% is scaled to controls: 0 for no effect and ±100 for the full control effect.

First: CCCCc1nc(Cl)c(CO)n1Cc1ccc(-c2ccccc2-c2nn[nH]n2)cc1
Second: Cc1ccc(-c2ccccc2C#N)cc1
The “activity change, negative = cytotoxicity” value of the first is higher: 2.03% [at 35.3 µM] for the first, 1.18% [at 35.3 µM] for the second.

Compared with `CN(C)C(=O)Oc1ccc[n+](C)c1`, `CN(C)C(=O)Oc1cccc([N+](C)(C)C)c1` is lower in “activity change, negative = cytotoxicity” value: 5.09% [at 35.3 µM] for the first, 3.21% [at 35.3 µM] for the second.

Going from `C[C@H]1C[C@H]2[C@@H]3CCC4=CC(=O)C=C[C@]4(C)[C@H]3C(=O)C[C@]2(C)[C@@]1(O)C(=O)CO` to `Nc1ccn([C@@H]2O[C@H](CO)[C@@H](O)C2(F)F)c(=O)n1`, the “activity change, negative = cytotoxicity” value rises from -1.43% [at 35.3 µM] to -0.132% [at 35.3 µM].

First: CC(=O)NC(=O)c1ccccc1O
Second: Cc1coc2ccccc2c1=O
The “activity change, negative = cytotoxicity” value of the first is lower: 1.63% [at 35.3 µM] for the first, 2.58% [at 35.3 µM] for the second.

First: CC[N+](CC)(CC(=O)Nc1c(C)cccc1C)Cc1ccccc1 (tested in a mixture with another compound)
Second: O=C(O)CCCC[P+](c1ccccc1)(c1ccccc1)c1ccccc1
The “activity change, negative = cytotoxicity” value of the first is higher: 1.66% [at 35.3 µM] for the first, 0.0587% [at 35.3 µM] for the second.

Going from `CO[C@@]1(NC(=O)C(C(=O)O)c2ccc(O)cc2)C(=O)N2C(C(=O)O)=C(CSc3nnnn3C)CO[C@@H]21` (stereo not given in full) to `COc1cc(C(=O)NCc2ccc(OCCN(C)C)cc2)cc(OC)c1OC`, the “activity change, negative = cytotoxicity” value falls from 1.31% [at 35.3 µM] to -0.811% [at 35.3 µM].

Going from `COc1cc(C)nc(-n2nc(C)cc2OC)n1` to `CCOc1ccc2nc(S(N)(=O)=O)sc2c1`, the “activity change, negative = cytotoxicity” value falls from 1.25% [at 35.3 µM] to -1.77% [at 35.3 µM].

Going from `CNCC(O)c1ccc(O)c(O)c1` (stereo not given) to `CC1=C(C/C=C(\C)CCC[C@H](C)CCC[C@H](C)CCCC(C)C)C(=O)c2ccccc2C1=O`, the “activity change, negative = cytotoxicity” value rises from -5.09% [at 35.3 µM] to -0.974% [at 35.3 µM].

For `COCCOCC(OC)OC`, the “activity change, negative = cytotoxicity” value was 1.78% [at 35.3 µM].

`Cc1cc(C)c(N=Nc2c(O)c(S(=O)(=O)O)cc3cc(S(=O)(=O)O)ccc23)cc1C` gave an activity change, negative = cytotoxicity of -1.15% [at 6.97 µM].

Compound `C[N+]1(CC2COC(c3ccccc3)(c3ccccc3)O2)CCCCC1` (stereo not given) has an activity change, negative = cytotoxicity of -0.511% [at 15.8 µM].

Going from `CC(C#N)(CCC(=O)O)N=NC(C)(C#N)CCC(=O)O` (stereo not given) to `CC(C)(CCC(=O)O)C(=O)O`, the “activity change, negative = cytotoxicity” value falls from 0.366% to -0.531%.

First: CN(C)CCCN(C)CCCN(C)C
Second: CCCC[N+](C)(CCCC)CCCC
The “activity change, negative = cytotoxicity” value of the first is lower: -0.826% for the first, 0.697% for the second.

Compared with `CCNS(=O)(=O)c1ccc(C)cc1`, `Cc1ccc(C(=O)c2ccccc2)cc1` is lower in “activity change, negative = cytotoxicity” value: 0.736% for the first, -8.41% for the second.

Compared with `CCCC(C)C(=O)OCC` (stereo not given), `CCN(C=O)CC` is lower in “activity change, negative = cytotoxicity” value: 3.78% for the first, 0.592% for the second.

First: CC(C)(C)c1ccc(-c2ccc(C(C)(C)C)cc2)cc1
Second: CCOc1ccccc1OCC
The “activity change, negative = cytotoxicity” value of the first is lower: 2.07% for the first, 2.55% for the second.

First: CCOC(=O)COc1cc(-n2ncc(C(F)(F)F)c(C)c2=O)c(F)cc1Cl
Second: COC(=O)Nc1ccc(Cl)c(Cl)c1
The “activity change, negative = cytotoxicity” value of the first is lower: -1.29% for the first, 0.67% for the second.

First: C=COCC1CCC(COC=C)CC1 (stereo not given)
Second: CC(=O)C1CCCCC1=O (stereo not given)
The “activity change, negative = cytotoxicity” value of the first is lower: -0.323% for the first, 1.84% for the second.

Going from `O=S(=O)(O)c1cccc(S(=O)(=O)O)c1` to `CCO[Si](OCC)(OCC)c1ccccc1`, the “activity change, negative = cytotoxicity” value rises from 0.052% to 0.942%.

Going from `C=CCCC(=O)O` to `O=C(CO)[C@@H](O)[C@H](O)[C@H](O)CO`, the “activity change, negative = cytotoxicity” value falls from 2.91% to 0.995%.

First: CNCCO
Second: CCCCCCCCCC[N+](C)(C)[O-]
The “activity change, negative = cytotoxicity” value of the first is lower: 0.43% for the first, 1.18% for the second.

In the case of `CC1=CCC(O)(C(C)C)CC1` (stereo not given), the “activity change, negative = cytotoxicity” value was 3.9%.
